# Data reported in PubChem BioAssay AID624351 (Southern Research Specialized Biocontainment Screening …, 2012).
# The whole screen tested about 2,400 compounds, of which about 1,400 (58%) were called active.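 Rule for the calls: active = inhibition of 30% or more at any tested dose; inconclusive = primary hits over the limit that were never retested; inactive = the rest.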 The set was probably picked from earlier hits. The list shows a part of the results.
# Experiment: coupled detection enzyme interference, dose response, artefact control for MgcRacGAP inhibitor project, biochemical, coupled enzyme counter-screen (AID 624351);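 note: signal is the ADP detection kit reading of free GDP without any GAP enzyme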
# Settings: ADP Hunter coupled enzyme counter-screen, fluorescence, no MgcRacGAP; series mostly up to 80 µM
row,Structure (SMILES),IC50
1,S=C(c1ccccc1)N1CCN(c2ccccc2)CC1,inactive
2,COc1cc2cc(-c3ccc(O)cc3O)nc(C)c2cc1OC,45.1 µM (active)
3,COc1cc(/C=C/C(=O)OCC(=O)Nc2ccc3c(c2)OCO3)ccc1O,42.1 µM (active)
4,CCN(CC)c1ccc(/C=N/Nc2nc(C)cc(C)n2)c(O)c1,65.2 µM (active)
5,COc1ccc(OCCn2ccnc2C)cc1,inactive
6,Brc1csc(C=Nc2ccc3c(c2)OCCOCCOCCOCCO3)c1,70.1 µM (active)
7,Cc1c(N(C)C)nc2ccccc2c1N,inactive
8,CN(C)c1ccc(C=c2c3ccccc3n3c2cc(-c2ccc(Cl)cc2)[n+]3C)cc1,inactive
9,COc1ccc(NCc2cc(=O)[nH]c3ccccc23)cc1,51.4 µM (active)
10,CCOc1cccc(CNc2ccc(O)cc2)c1OCc1ccc(Cl)cc1Cl,inactive
11,CCCCc1nc2ccccc2c(NC(=O)CN2CCN(C)CC2)c1CCC,inactive
12,COc1ccc(/C=N/Nc2ncnc3sc4c(c23)CCCC4)cc1O,69.1 µM (active)
13,COc1ccc(/C=N/n2c(-c3n[nH]c4c3CCC4)n[nH]c2=S)c(OC)c1OC,65.7 µM (active)
14,CCOC(=O)/C(C#N)=C1\C(=O)N(Cc2ccccc2)c2ccccc21,inactive
15,O=C1OCC/C1=C\c1ccc(O)cc1,27.6 µM (active)
16,c1ccc(CNc2ccc(N3CCOCC3)cc2)cc1,5.39 µM (active)
17,COc1cc(/C=C/C(=O)OC(C)C(=O)Nc2c(C)n(C)n(-c3ccccc3)c2=O)ccc1O (centres undefined),45.4 µM (active)
18,O=C(C1CCCN(Cc2cccnc2)C1)N1CCCCC1 (centres undefined),inactive
19,C=CCn1c(=O)/c(=C/c2ccc(O)cc2)s/c1=C(/C#N)c1nnc2n1CCCCC2,58.7 µM (active)
20,Cc1ccc(C)c(S(=O)(=O)N2CCN(CC(=O)N3CCc4ccccc4C3)CC2)c1,inactive
21,COc1ccc(Nc2ccccc2)c(C)c1,37.4 µM (active)
22,CN(C)CCCn1c(SCc2ccc(Cl)cc2)nnc1-c1ccncc1,inactive

row,Structure (SMILES),IC50
1,OCCN1CCN(Cc2ccc3ccccc3c2)CC1,inactive
2,COc1ccc(-n2sc3ccccc3c2=O)cc1,inactive
3,COc1cc(/C=C2\SC(=Nc3ccccc3OC)NC2=O)ccc1O,25 µM (active)
4,CC(NCCCOc1cccc2ccccc12)c1ccccc1 (centres undefined),inactive
5,CCCCCCCCCCCCCCCC[n+]1ccccc1,inactive
6,CCOc1cc(/C=N/NC(=O)C2CCCC2)ccc1O,51.3 µM (active)
7,COc1ccc(CNC(=O)CN(C)Cc2ccc(C(C)(C)C)cc2)cc1,inactive
8,Cc1cc(NC(=O)CN2CCC(C)CC2)no1,inactive
9,O=C(Nc1ccc(C2=NCCN2)cc1)c1ccc(C(=O)Nc2ccc(C3=NCCN3)cc2)c(Cl)c1,inactive
10,N=C(N)c1ccc(/C=C/c2ccc(C(=N)N)cc2O)cc1,inactive
11,CCn1c(=O)c(C(=O)CN(C)Cc2cccc(OC)c2OC)c(N)n(Cc2ccccc2)c1=O,inactive
12,CCOC(=O)c1sc(/N=C/c2ccc(O)cc2O)cc1C,24.7 µM (active)
13,CCOc1cc(/C=C2/N=C(C)C(C(=O)OC)=C2O)ccc1O,29.6 µM (active)
14,Clc1cc(Cl)c(OCCCCn2cncn2)c(Cl)c1,inactive
15,CC1CC(C)CN(CC(=O)NC(c2ccccc2)c2ccccc2)C1 (centres undefined),inactive
16,COc1ccc(CN2CCN(Cc3c[nH]c4ccccc34)CC2)c(OC)c1,inactive
17,CCOCCCn1c(=O)c2ccccc2n2c(=S)[nH]nc12,16.1 µM (active)
18,CC(C(=O)Nc1ccc2c(c1)OCO2)N1CCN(C)CC1 (centres undefined),inactive
19,Cc1[nH]n(-c2cccc(Cl)c2)c(=O)c1-c1ccc(Cl)cc1,77.2 µM (active)
20,Cc1ccc(-c2csc3n[nH]c(=S)n23)cc1,61.8 µM (active)
21,COC(=O)c1ccc2c(c1)C(C)(C)C(/C=C/c1ccc(O)cc1)=[N+]2C,inactive
22,Cc1[nH]n(-c2ccccc2)c(=O)c1/C=N/N(C)c1ccccc1,15 µM (active)

row,Structure (SMILES),IC50
1,CCN(CC)CCn1c2ccccc2c(=O)c2c(O)ccc(O)c21,inactive
2,COc1ccc(NC(=S)NCC2CCN(c3ccc(OC)cc3)C2)cc1 (centres undefined),52.5 µM (active)
3,O=C(O)c1ccccc1NS(=O)(=O)c1ccc(N/N=C/c2ccc(O)c(O)c2)c([N+](=O)[O-])c1,69.8 µM (active)
4,CCN(CC)CCCNc1nc2ccccc2c2[nH]c3ccc(OC)cc3c12,inactive
5,Clc1cc(Br)ccc1OCCOCCN1CCCC1,inactive
6,CN1CCN(CCOCCOc2ccc(Br)cc2Cl)CC1,inactive
7,CCOc1cc(/C=C2\CN(C)C/C(=C\c3ccc(O)c(OCC)c3)C2=O)ccc1O,43.5 µM (active)
8,c1cc2c(cc1NC1CCCCCC1)OCO2,45.1 µM (active)
9,COc1ccc(N)cc1NC(=O)CN1CCOCC1,inactive
10,CCN(CC)CCCNCC(=O)Nc1ccc2c(c1)CCC2,inactive
11,CN(C)c1ccc(N=Cc2nc(-c3ccccc3)oc2OC(=O)c2cccc(Br)c2)cc1,inactive
12,Cc1ccn2c(Nc3ccc4c(c3)OCO4)c(-c3ccc(O)cc3)nc2c1,32.4 µM (active)
13,CCN(Cc1ccccc1)C1CCN(Cc2ccc(SC)cc2)CC1,inactive
14,O=C(O)c1ccc(COc2ccccc2C=C2C(=O)c3ccccc3C2=O)cc1,inactive
15,COc1ccc(/C=N/NC(=O)CN2CCCCCCC2)c(C)c1C,inactive
16,COc1cc(OC)c(CN2CCCN(C)CC2)cc1Br,inactive
17,O=C1CC(c2ccccc2)CC(O)=C1C=Nc1ccc(O)cc1 (centres undefined),28.9 µM (active)
18,Cc1c(Cl)cccc1NC(=S)Nc1ccc2[nH]c(=O)[nH]c2c1,inactive
19,COC1=C(Nc2ccc(O)cc2)C(=O)c2ccccc2C1=O,30.7 µM (active)
20,CN(C)/C=C/c1oc2ccc(O)cc2c1[N+](=O)[O-],14.2 µM (active)
21,O=C(c1ccco1)N1CCN(Cc2cccc([N+](=O)[O-])c2)CC1,inactive
22,Cc1ccc(/C=C/C(=O)Nc2ccc([N+](=O)[O-])c(NC(=O)/C=C/c3ccc(C)o3)c2)o1,inactive

row,Structure (SMILES),IC50
1,CCn1c(=O)c2c3c(sc2n2c(=S)[nH]nc12)CCC3,25 µM (active)
2,Cc1cccc(Nc2c(-c3ccc(O)cc3)nc3ncccn23)c1,31.7 µM (active)
3,O=C(COc1cccc2cccnc12)N/N=C/c1ccc(O)cc1,80 µM (active)
4,O=C1NC(=S)S/C1=C\C=C\c1ccc([N+](=O)[O-])o1,inactive
5,CN(C)S(=O)(=O)c1cc(NC(=O)CNCCN2CCOCC2)ccc1Cl,inactive
6,CCOc1cc(/C=N\NC(=O)CC(=O)NCCc2ccccc2)ccc1O,46 µM (active)
7,CCOC(=O)CCNC(C)C1COc2ccccc2O1 (centres undefined),inactive
8,C(=N\Nc1nc2ccccc2[nH]1)/c1c[nH]c2ccccc12,37.6 µM (active)
9,COc1ccc2c(c1)-c1nc(/N=C/c3cccc(OC)c3O)sc1CC2,29.2 µM (active)
10,COc1cc(/C=N/NC(=O)c2cc(C)oc2C)ccc1O,49.8 µM (active)
11,COc1ccc(-n2c(=O)c3c4c(sc3n3c(=S)[nH]nc23)CCCC4)cc1,30.3 µM (active)
12,CCOc1ccc(C2NC(=O)C(C#N)=C(S)N2c2cccc(C)c2)cc1OC (centres undefined),inactive
13,C/C(CCc1ccccc1)=N\NC(=O)C1C2CCCCC21 (centres undefined),inactive
14,O=C(NN=Cc1ccc(O)cc1)c1ccccc1NS(=O)(=O)c1cccs1,75.6 µM (active)
15,CC1(C)CC(=O)C2=C(C1)Nc1ccccc1S2,23.1 µM (active)
16,COc1ccccc1C(=O)N1CCN(Cc2cccnc2)CC1,inactive
17,C/C(CC(=O)Nc1ccc(N(C)C)cc1)=N\NC(=O)c1ccc([N+](=O)[O-])cc1,59.5 µM (active)
18,COc1ccc(C=Nc2ccc3[nH]ncc3c2)c(O)c1,38.4 µM (active)
19,CCN(CC)c1ccc(/C=C2/SC(=O)N(C(C)C)C2=O)o1,58.5 µM (active)
20,Cc1ccc(/C=N/Nc2ccc(Cl)c(C(=O)O)c2)s1,67.4 µM (active)
21,Cc1[nH]nc(-c2ccc(O)c(C)c2O)c1-c1cnn(-c2ccccc2)c1,70.7 µM (active)
22,CCOc1cc(/C=C/c2cccc[n+]2C)ccc1O,27.2 µM (active)

row,Structure (SMILES),IC50
1,CC1CN(CCCCN2C(=O)c3ccccc3C2=O)CC(C)O1 (centres undefined),inactive
2,CCOC(=O)c1c(N)sc2c(O)c(Br)ccc12,58.1 µM (active)
3,Cc1cc(C)c(C#N)c(SCS(=O)Cc2ccc(Cl)cc2)n1 (centres undefined),inactive
4,Cc1ccc(CN2CCN(C(=O)CC(C)C)CC2)cc1,inactive
5,C#CCOc1ccccc1CNC1CCN(Cc2ccccc2)CC1,inactive
6,COc1ccc(Cc2nnc(NC(=O)Cc3cccs3)s2)cc1,inactive
7,CN(c1ccccc1)c1ccc(/C=C/[N+](=O)[O-])cc1,inactive
8,C=CCOC(=O)c1cc(-c2ccc(/C=C3\C(=O)NC(=O)C(C#N)=C3C)o2)ccc1Cl,inactive
9,O=C(Cc1coc2cc(O)ccc12)N1CCN(S(=O)(=O)c2ccc(Br)cc2)CC1,21.6 µM (active)
10,CCOc1c(C=C(C#N)C#N)c2ccccc2n1CC,inactive
11,COc1cc(/C=N/n2c(C)nc3ccccc3c2=O)ccc1O,43.1 µM (active)
12,Cc1cccc2c1c1ccc3c(c1n2C)C(=O)C=CC3=O,inactive
13,COc1cc(-c2cc(-c3ccc(F)cc3)nc(N)c2C#N)ccc1O,inactive
14,O=C(Cc1coc2cc(O)ccc12)NNC(=O)c1ccc(Br)s1,35.2 µM (active)
15,Cc1ccc(C(=O)Oc2csc(=S)n2C(=O)c2ccc(C)cc2)cc1,inactive
16,COc1cc(/C=N/NC(=O)c2ccc(-n3cccc3)cc2)ccc1O,22.3 µM (active)
17,C=CCSC1=NC(=O)/C(=C/c2cccs2)S1,inactive
18,Nc1ccc2c(c1)[nH]c(=O)c1cc(N)ccc12,16.6 µM (active)
19,COc1cc(/C=C/c2ccc3cccc(O)c3n2)ccc1O,81.5 µM (active)
20,COc1ccc2cc(OCC(=O)NNC(=O)Nc3ccc(F)cc3)ccc2c1,65.5 µM (active)
21,CCOc1ccccc1N1CCN(C/C=C/c2ccc(N(C)C)cc2)CC1,inactive
